According to article PMC4336329 (PLoS ONE, 2015):
Among all 310,000 compounds or so, about 14,000 (4.5%) showed an effect of 50% or more. The effect is printed as a negative number. This is one part of a sample in which strong results are shown more often than they occur.
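Also: peak tail current of the secondary pulse compared with the same well before compound.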

Each molecule was assayed against human ether-à-go-go-related gene (hERG) potassium channel (human, UniProt Q12809) (assay: primary screen, population patch clamp on CHO cells stably expressing hERG; higher = less effect of the substance).
Chain of human ether-à-go-go-related gene (hERG) potassium channel (Q12809 whole entry, looked up): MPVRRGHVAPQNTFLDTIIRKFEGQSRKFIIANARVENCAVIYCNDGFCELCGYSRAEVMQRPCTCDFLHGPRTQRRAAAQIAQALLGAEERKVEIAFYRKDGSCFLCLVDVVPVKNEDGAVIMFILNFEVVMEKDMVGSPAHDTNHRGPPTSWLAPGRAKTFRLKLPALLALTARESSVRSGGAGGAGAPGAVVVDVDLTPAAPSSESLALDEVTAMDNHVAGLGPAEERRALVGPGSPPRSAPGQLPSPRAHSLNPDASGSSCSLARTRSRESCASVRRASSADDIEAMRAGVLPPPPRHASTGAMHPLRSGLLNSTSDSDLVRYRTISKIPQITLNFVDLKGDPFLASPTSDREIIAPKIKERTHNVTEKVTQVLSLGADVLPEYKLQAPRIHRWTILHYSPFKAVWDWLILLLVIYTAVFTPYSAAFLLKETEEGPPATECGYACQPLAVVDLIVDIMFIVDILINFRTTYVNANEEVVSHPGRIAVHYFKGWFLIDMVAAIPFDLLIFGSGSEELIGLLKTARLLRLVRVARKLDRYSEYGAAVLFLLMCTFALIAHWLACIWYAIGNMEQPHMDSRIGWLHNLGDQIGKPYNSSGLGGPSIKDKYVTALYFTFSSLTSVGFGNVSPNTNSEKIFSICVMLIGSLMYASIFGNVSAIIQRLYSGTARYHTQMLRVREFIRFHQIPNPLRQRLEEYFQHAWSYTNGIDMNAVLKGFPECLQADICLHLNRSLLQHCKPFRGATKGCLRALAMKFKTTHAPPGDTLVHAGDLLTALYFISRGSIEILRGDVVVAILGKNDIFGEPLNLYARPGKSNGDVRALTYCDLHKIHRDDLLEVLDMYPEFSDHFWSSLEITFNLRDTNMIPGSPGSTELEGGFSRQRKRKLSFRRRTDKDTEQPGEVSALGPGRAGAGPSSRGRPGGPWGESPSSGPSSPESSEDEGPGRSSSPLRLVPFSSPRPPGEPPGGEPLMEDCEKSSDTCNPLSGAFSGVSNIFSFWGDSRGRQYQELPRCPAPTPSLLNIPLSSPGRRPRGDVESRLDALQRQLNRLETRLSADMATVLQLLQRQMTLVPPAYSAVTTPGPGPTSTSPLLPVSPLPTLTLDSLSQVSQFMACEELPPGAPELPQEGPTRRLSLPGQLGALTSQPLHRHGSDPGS
`CCOc1cc(S(=O)(=O)n2cnc(C)c2)ccc1Cl` was tested, and the “hERG current change (%, negative = inhibition) at 10uM” value was -8.24%. `Cc1nn(-c2ccccc2)c(N)c1Sc1ccc([N+](=O)[O-])cc1` was tested, and the “hERG current change (%, negative = inhibition) at 10uM” value was -75.2%. For `COCCNC(=O)CSc1cc(=O)n(C)c2cc(Cl)ccc12`, the “hERG current change (%, negative = inhibition) at 10uM” value was 2.04%. In the case of `O=C(O)/C(=C\c1cccs1)c1ccccc1`, the “hERG current change (%, negative = inhibition) at 10uM” value is reported as 0.00478%. `CCC(=O)N1CCc2cc(OC)c(OC)cc2C1COc1ccc(C(=O)OC)cc1` (stereo not drawn) was tested, and the “hERG current change (%, negative = inhibition) at 10uM” value was -1.37%. In the case of `CN(Cc1ccccc1)Cc1c(O)ccc2ccccc12`, the “hERG current change (%, negative = inhibition) at 10uM” value is reported as 7.65%. `O=C(NCCc1nc2ccccc2[nH]1)c1ccc(Cl)c([N+](=O)[O-])c1` was tested, and the “hERG current change (%, negative = inhibition) at 10uM” value was -56.2%. `Cc1cc(OCCCN2CCN(Cc3ccccc3)CC2)ccc1[N+](=O)[O-].O=C(O)C(=O)O` was tested, and the “hERG current change (%, negative = inhibition) at 10uM” value was -71.5%. For `COc1cc(CNCCc2ccc(S(N)(=O)=O)cc2)ccc1OCc1ccc(Cl)cc1.Cl`, the “hERG current change (%, negative = inhibition) at 10uM” value was -31.8%. In the case of `COc1ccc2cc(C(=O)C3CCCN(C(=O)c4ccnn4C)C3)ccc2c1` (stereo not drawn), the “hERG current change (%, negative = inhibition) at 10uM” value is reported as -41.1%. With `C[C@]12C=CC(=O)C=C1CC[C@H]1[C@@H]3C[C@@H](O)[C@](O)(C(=O)CO)[C@@]3(C)C[C@H](O)[C@@]12F` the “hERG current change (%, negative = inhibition) at 10uM” value was 6.23%. `CCCc1cc(CNC(=O)C2CCC(=O)N(CCc3cccc(F)c3)C2)on1` (stereo not drawn) was tested, and the “hERG current change (%, negative = inhibition) at 10uM” value was -49.6%. In the case of `CN1CCc2c(sc(NC(=O)c3ccco3)c2C(N)=O)C1.Cl`, the “hERG current change (%, negative = inhibition) at 10uM” value is reported as -17%. `CC(=O)Nc1ccc(-c2sc(Nc3ccccc3)n[n+]2C)cc1.[Cl-]` was tested, and the “hERG current change (%, negative = inhibition) at 10uM” value was 27.5%. `OCC1(CCc2ccccc2)CCN(Cc2ccc3nsnc3c2)CC1` was tested, and the “hERG current change (%, negative = inhibition) at 10uM” value was -77.7%. `O=C(c1ccc(Cl)cc1)N1CCN(c2cc(=O)[nH]nc2-c2ccccc2)CC1` was tested, and the “hERG current change (%, negative = inhibition) at 10uM” value was -58.3%. For `CCOC(=O)N1CCC(NCCNC(=O)c2ccc(Cl)cc2)CC1`, the “hERG current change (%, negative = inhibition) at 10uM” value was -57.8%. With `CCCOc1ccc(C(=O)N/N=C/c2ccc(-c3ccc(S(=O)(=O)Nc4ncccn4)cc3)o2)cc1` the “hERG current change (%, negative = inhibition) at 10uM” value was -7.38%. `COc1ccccc1C(=O)N1CCN(CCNC(=O)C(=O)Nc2ccc(Br)c(C)c2)CC1` was tested, and the “hERG current change (%, negative = inhibition) at 10uM” value was -48.8%. In the case of `COCCCN(C(=O)c1ccccc1)c1nc(-c2ccc(OC)cc2)cs1`, the “hERG current change (%, negative = inhibition) at 10uM” value is reported as 18.3%. In the case of `CCc1csc(CCNC(=O)C2CCC(=O)N(CCc3cccc(F)c3)C2)n1` (stereo not drawn), the “hERG current change (%, negative = inhibition) at 10uM” value is reported as -13.4%. `O=C(CNc1ccc(Br)cc1)NNC1=NCCC1` was tested, and the “hERG current change (%, negative = inhibition) at 10uM” value was 1.72%. In the case of `CCOC(=O)c1oc2ccccc2c1NC(=O)c1ccccc1OC`, the “hERG current change (%, negative = inhibition) at 10uM” value is reported as 16.6%. In the case of `Cl.O=C(CN1CCN(c2cccc(C(F)(F)F)c2)CC1)Nc1cccc(C(F)(F)F)c1`, the “hERG current change (%, negative = inhibition) at 10uM” value is reported as -1.14%. `COc1ccc(OC)c(NC(=O)Cn2c(CCC(=O)O)ccc2-c2ccc(C)cc2)c1` was tested, and the “hERG current change (%, negative = inhibition) at 10uM” value was -7.22%. In the case of `CCCCCNC(=O)Cc1ccc(OC)cc1`, the “hERG current change (%, negative = inhibition) at 10uM” value is reported as 1.41%. `CC(=O)O[C@@H]1/C=C/[C@](C)(O)C[C@@H](C)C/C=C/[C@H]2[C@@H]3O[C@]3(C)[C@@H](C)[C@H]3[C@H](Cc4ccccc4)NC(=O)[C@@]312` was tested, and the “hERG current change (%, negative = inhibition) at 10uM” value was 16%. For `N#Cc1ccc(Oc2cccc3cccnc23)c([N+](=O)[O-])c1`, the “hERG current change (%, negative = inhibition) at 10uM” value was -79.1%. For `O=[N+]([O-])c1ccc(N2CCN(C(=S)NCc3ccc(Cl)cc3)CC2)cc1`, the “hERG current change (%, negative = inhibition) at 10uM” value was -8.05%. For `CCOCCCN(C(=O)c1snc(C(N)=O)c1N)C(C(=O)NC1CCCC1)c1ccc(O)cc1` (stereo not drawn), the “hERG current change (%, negative = inhibition) at 10uM” value was 3.52%. For `O=C(Cn1ncc2c(=O)oc3ccccc3c21)NCCC1=CCCCC1`, the “hERG current change (%, negative = inhibition) at 10uM” value was -3.92%. For `CCc1cc2c(=O)n(-c3ccccc3)cnc2s1`, the “hERG current change (%, negative = inhibition) at 10uM” value was 5.13%. For `CC(=O)c1ccc(N2CCN(C(=O)c3cc(-c4cccnc4)nc4ccc(Br)cc34)CC2)cc1`, the “hERG current change (%, negative = inhibition) at 10uM” value was 2.5%. With `O=C(CN1CCN(S(=O)(=O)N2CCCCCC2)CC1)Nc1cc(Cl)ccc1Cl` the “hERG current change (%, negative = inhibition) at 10uM” value was 7.48%. `CCc1nc2ccc(C(=O)N3CCN(c4ccccc4)CC3)cc2nc1CC` was tested, and the “hERG current change (%, negative = inhibition) at 10uM” value was -5.04%. For `CCN(CC)S(=O)(=O)c1cccc(NC(=O)COC(=O)c2n[nH]c(=O)c3ccccc23)c1`, the “hERG current change (%, negative = inhibition) at 10uM” value was -2.07%. With `Cc1oc(-c2ccccc2Cl)nc1CN1CCCCC1CO` (stereo not drawn) the “hERG current change (%, negative = inhibition) at 10uM” value was -20.5%. For `CCOc1ccc(N(CC(=O)NCCSCc2ccc(C)cc2)S(C)(=O)=O)cc1`, the “hERG current change (%, negative = inhibition) at 10uM” value was 10.1%. With `O=C(NC1CC1)C1=C[C@H](c2ccc(C(F)(F)F)cc2)C[C@H](OCc2ccc(CO)cc2)O1` the “hERG current change (%, negative = inhibition) at 10uM” value was -42.7%. For `CCC(=O)Nc1nnc(SCC(=O)N2c3ccccc3CC2C)s1` (stereo not drawn), the “hERG current change (%, negative = inhibition) at 10uM” value was 5.26%. `Cc1noc(C)c1CSCC(=O)Nc1ccc(S(C)(=O)=O)cc1` was tested, and the “hERG current change (%, negative = inhibition) at 10uM” value was 15.2%. `Fc1cccc(Cc2noc(CN3CCCN(C4Cc5ccccc5C4)CC3)n2)c1` was tested, and the “hERG current change (%, negative = inhibition) at 10uM” value was -86.5%. With `COc1cc(/C=N/n2c(C)nc3ccccc3c2=O)ccc1O` the “hERG current change (%, negative = inhibition) at 10uM” value was 4.55%. `O=C1C(=O)N(CCS(=O)(=O)c2ccccc2)c2ccc(F)cc21` was tested, and the “hERG current change (%, negative = inhibition) at 10uM” value was 8.67%. In the case of `Cc1ccc(-n2c(SCC(=O)NCc3ccco3)nc3c(sc4ccccc43)c2=O)cc1`, the “hERG current change (%, negative = inhibition) at 10uM” value is reported as 14.8%.
